nsP2pro inh = blocks chikungunya virus nsP2 protease peptide cleavage. Q8JUX6. FRET peptide cleavage, nsP2pro, fluorescence 1 h. Potency, µM (top dose mostly 24.9 µM), for inactives: at the highest dose activity change, negative = inhibition, hits mostly inhibitors. 1.1% of 31,000 active. AID 1964107; also: nearly all actives have a fitted effect of over 60% in size
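Enzyme 150 nM, substrate 2.5 uM (both final); Tris-HCl 10 mM pH 8.0 + 0.01% Tween 20; cpd up to 25 uM, 7 pts; 15 min preinc., 1 h RT; fluorescence ex 525/em 598.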
CHIKV nsP2 cell = secondary cell-based test for CHIKV nsP2 protease inhibitors | shares compounds with nsP2pro inh | AID 1964100 | cell-based CHIKV nsP2 protease reporter assay | 10% of 450 active | Potency, µM (top dose mostly 51.1 µM), for the others: at the highest dose activity change, negative = inhibition, most hits filed as inhibitors; also: nearly all actives have a fitted effect of over 70% in size
CHIKV NSP2 FL = selectivity test for CHIKV nsP2 protease inhibitors: full-length NSP2; shares compounds with nsP2pro inh; Full-length CHIKV NSP2 protease enzymatic counterscreen; Potency, µM (highest dose often 50.7 µM), without a hit: at the highest dose activity change, negative = inhibition, most hits filed as inhibitors; 39% of 410 active; also: nearly all actives have a fitted effect of over 65% in size
Furin counter = inhibits human furin in a CHIKV nsP2 protease selectivity counterscreen; shares compounds with nsP2pro inh; Recombinant human furin enzymatic counterscreen, fluorogenic substrate; Potency, µM (top dose mostly 50.6 µM), for inactives: at the highest dose activity change, negative = inhibition, hits mostly inhibitors; 6% of 410 active; AID 1964102
NS23 peptide cs = nsP2pro inhibition on native NS2/3 peptide substrate | 34% of 410 active | Potency, µM (series often up to 51 µM), for the others: at the top dose activity change, negative = inhibition, actives largely listed as inhibitors | AID 1964103 | Purified CHIKV nsP2 protease, endogenous NS2/3 peptide cleavage | shares compounds with nsP2pro inh; also: nearly all actives have a fitted effect of over 55% in size
Papain counter = papain protease inhibition, counterscreen for nsP2pro inhibitors; shares compounds with nsP2pro inh; purified papain protease activity, enzymatic inhibition; Potency, µM (titrated, usually from 51 µM), for inactives: at the highest dose activity change, negative = inhibition, hits mostly inhibitors; 5% of 410 active
nsP2pro confirm = confirmation of CHIKV nsP2 protease inhibitors; shares compounds with nsP2pro inh; CHIKV nsP2 protease enzymatic activity, qHTS; Potency, µM (top dose mostly 25.5 µM), for inactives: at the highest dose activity change, negative = inhibition, hits mostly inhibitors; 43% of 410 active; also: nearly all actives have a fitted effect of over 75% in size
HCV NS3 counter = HCV NS3/4A protease inhibition, counterscreen; 20% of 410 active; HCV NS3/4A protease biochemical counterscreen; Potency, µM (highest dose often 50.9 µM), hits mostly inhibitors; shares compounds with nsP2pro inh; also: nearly all actives have a fitted effect of over 55% in size
The depositor's hits bear a star; i = inactive; ? = inconclusive; . = no result shown; ! = repeats disagree; [ ] = another dose, or the depositor's remark. This is one part of a sample in which hits are shown more often than they occur. Calls follow the shape of the full dose curve. % is scaled to controls: 0 for no effect and ±100 for the full control effect; potency is read from the fitted curve at half-maximal effect.

SMILES	nsP2pro inh	CHIKV nsP2 cell	CHIKV NSP2 FL	Furin counter	NS23 peptide cs	Papain counter	nsP2pro confirm	HCV NS3 counter
NCCCC[C@H](NC(=O)[C@@H]1CCCN1C(=O)[C@@H]1CSSC[C@H](N)C(=O)N[C@@H](Cc2ccccc2)C(=O)N[C@@H](Cc2ccccc2)C(=O)N[C@@H](CCC(N)=O)C(=O)N[C@@H](CC(N)=O)C(=O)N1)C(=O)NCC(N)=O	-12.1%	.	.	.	.	.	.	.
COc1cc(O)c(C(CC(=O)N2CC(C)OC(C)C2)c2ccc3c(c2)OCO3)c(OC)c1 (centres undefined)	-1.6%	.	.	.	.	.	.	.
CCc1ccc(Nc2c(F)c(F)cc(F)c2F)c(CC(=O)O)c1	-7.2%	.	.	.	.	.	.	.
Cc1ccc(C#Cc2cc(-c3nn(-c4nc(C(=O)O)cs4)c(CC4CC4)c3Cc3ccc(S(N)(=O)=O)c(F)c3)ccc2F)o1	3.98µM*	0.13µM*	?	-22.4%	55.6%	23.1µM*	-52.2%	i
CC(C(=O)O)c1ccc(C(=O)c2cccs2)cc1 (centres undefined)	-16.8%[39.2 µM]	.	.	.	.	.	.	.
CC(O)c1ccc(-c2ccc3ncnc(NCc4nccs4)c3c2)o1 (centres undefined)	10µM*	?	11.6µM*	-19.6%	23.1µM*	41.1%	-52.9%	11.6µM*
CCN1CCN(c2ncc3c(n2)CCN(Cc2ccc(C)s2)C3)CC1	21.2%	.	.	.	.	.	.	.
O=C(CCCc1ccccc1)Nc1ccnn1C1CCN(C(=O)c2ccccc2F)CC1	-4.7%	.	.	.	.	.	.	.
Cc1ccc(-c2cc(C(=O)O)c3cccc(C)c3n2)cc1C	0.5%	.	.	.	.	.	.	.
COC(=O)C1=C(C)NC(C)=C(C(=O)OCCc2ccc(N3CCN(C(c4ccccc4)c4ccccc4)CC3)cc2)C1c1cccc([N+](=O)[O-])c1 (centres undefined)	1.2%	.	.	.	.	.	.	.
CCCCN(CCCC)C(=S)[S-].CCCCN(CCCC)C(=S)[S-].[Zn+2]	0.556µM*	?	0.231µM*	7.3µM*	1.63µM*	4.11µM*	0.356µM*	i
CCc1nc2c(cnn2-c2ccc(C)cc2)c(=O)n1Cc1ccccc1	-19.0%	.	.	.	.	.	.	.
CC(=O)c1ccc(-n2c(CCC(=O)O)ccc2-c2cccs2)cc1	9.7%	.	.	.	.	.	.	.
COC1=Cc2c(nc3n(c2=O)C(C)C(=O)NC3(O)C(C)C)OC=C1 (centres undefined)	?	-3.7%[33.5 µM]	-0.1%[33.5 µM]	-12.8%[33.5 µM]	-23.1%[33.5 µM]	-12.7%[33.5 µM]	?	i
CN1CCN(c2ccc(Nc3cc(-c4cccc(-n5ccc6cc(C7CC7)cc(F)c6c5=O)c4CO)cn(C)c3=O)nc2)CC1	?	141.2%	47.4%	-17.9%	i	?	125.0%	i
CN1CCC(N2C[C@@H]3C[C@H]2C(=O)N(CC2CC2)c2ccccc2O3)CC1	-0.3%[39.2 µM]	.	.	.	.	.	.	.
C=C(C)C(=O)OC1[C@@H]2C(=C)C(=O)O[C@@H]2C[C@@H](C)[C@@H]2C=CC(=O)[C@@]12C (some centres undefined)	-6.9%	.	.	.	.	.	.	.
Cc1ccc(S(=O)(=O)c2ncccc2[N+](=O)[O-])cc1	?	3.66µM*	?	-6.0%	9.19µM*	-5.5%	7.98µM*	i
C=CCC1(CO)CCCN(Cc2nc(C)cc(-c3ccccc3)n2)C1 (centres undefined)	3.3%	.	.	.	.	.	.	.
O[C@@H]1CO[C@H]2[C@@H]1OC[C@@H]2n1nnnc1Sc1ncccn1	-12.8%[39.2 µM]	.	.	.	.	.	.	.

Bioassay records as filed in PubChem.
